The record followed here is ChEMBL document CHEMBL4513216, “Probing the Open Global Health Chemical Diversity Library for Multistage-Active Starting Points for Next-Generation Antimalarials” (ACS Infect Dis, 2020).

About 2,100 (3.2%) of roughly 65,000 compounds showed an effect of 50% or more. The median lay at about -52%. The full list was thinned out, with strong results kept by preference.

The assay concerns Plasmodium falciparum. As to the kind of experiment: Screen against P. falciparum Asexual Blood Stage (ABS), at 5uM. Type of assay: functional, Dd2. The note with it: tested at 5 uM.
Turning to `c1cncc(CN2CCCC3(COCCN(c4nccs4)C3)C2)c1` (stereo not drawn), the INHIBITION worked out at 10.9%.

Regarding `COC(=O)NCCC(=O)NC(C)Cc1ccccc1Br` (stereo not drawn), the INHIBITION is -138%.

Turning to `COC(=O)C(CO)NC(=O)c1cn(Cc2ccccc2F)nn1` (stereo not drawn), the INHIBITION was -19.2%.

Regarding `O=C(Cc1ccccc1)N1C[C@@H]2OCCN(CC3CCCO3)[C@@H]2C1` (stereo partly drawn), the INHIBITION worked out at -34.5%.

Regarding `CCN1C[C@@H]2[C@@H](OC)CCN(S(=O)(=O)c3cccnc3)[C@@H]2C1`, the INHIBITION is reported as -17.9%.

As for `CC(C)CN1CC[C@@H]2[C@@H]1CCN2C(=O)N(C)C`, the INHIBITION is reported as -67.2%.

With `Cc1nc(CC(=O)N2CCN(C)CC2c2ccccc2)cs1` (stereo not drawn), the INHIBITION was -76.9%.

Consider `CCCS(=O)(=O)N1CCOC2(CCCN(Cc3ccccn3)C2)C1` (stereo not drawn), for which the INHIBITION is recorded as -21.2%.

`Cc1nn(C)c(Oc2ccc(Cl)cc2)c1CN1CCC(CN)C1` (stereo not drawn): the INHIBITION was determined as 92.8%.

Consider `Cc1nnc(N2CCCC3(CN(Cc4cccnc4)CCO3)C2)o1` (stereo not drawn), for which the INHIBITION was -77.8%.

Take `Cc1n[nH]c2c1C(c1ccc(Br)cc1)SCC(=O)N2` (stereo not drawn): the INHIBITION stood at -33.1%.

Consider `Clc1ccccc1C1(c2ccnc(C3CC3)n2)CCNCC1`, for which the INHIBITION is 73.5%.

For `COc1ccc(CNC(C)c2ccccc2Cl)c(OC)c1OC` (stereo not drawn), the INHIBITION is on record as 75.6%.

With `NCC1CCN(C2CCN(c3ccc(-c4ccco4)cc3)CC2)C1` (stereo not drawn), the INHIBITION came out at 91%.

Consider `O=C1NC2(CCNCC2)CC1c1ccncc1` (stereo not drawn), for which the INHIBITION was -134%.

For `O=C(c1[nH]c2ccc(Cl)cc2c1Cl)N1CCC2(CC1)OCCO2`, the INHIBITION came to -37.1%.

With `COc1cccc(CN(Cc2ccco2)Cc2[nH]cnc2C)c1`, the INHIBITION is 86.4%.

Take `CCCN1C[C@@H]2CC[C@H]1CN(C(=O)Cc1c(C)[nH]c(CC)nc1=O)C2`: the INHIBITION is listed as -19.6%.

With `Cc1cccc(CN2CCC3(CCN(c4cccnc4)C3=O)C2)n1` (stereo not drawn), the INHIBITION amounted to -18.3%.

Turning to `Cc1nc(CN2CC[C@H]3C[C@H](c4ccncn4)O[C@@H]3C2)cs1`, the INHIBITION is on record as -62.5%.

As for `Cc1n[nH]c(C)c1CC(=O)N1CCN(C)C2(CCNC(=O)CC2)C1` (stereo not drawn), the INHIBITION is -115%.

`CC(C)c1nccc(C2(c3ccccc3Cl)CCNCC2)n1`: the INHIBITION was 83.4%.

Turning to `COC(=O)NCC1CCC2(CCNCC2)O1` (stereo not drawn), the INHIBITION stood at -44.6%.

As to `O[C@@H]1CCN(CC2CC2)[C@H]1Cc1ccccc1`, the INHIBITION is reported as 63.2%.

Regarding `COCCN1CCC2(CC1)C(=O)Nc1ccc(C(=O)NC(C)C)cc12`, the INHIBITION is -102%.

Regarding `COCCCN1CCCC12CCN(Cc1cccnc1OC)CC2`, the INHIBITION was determined as 8.49%.

On to `O=C(c1ccccc1-n1cnnn1)N1CCC2(CC1)OCCO2`, for which the INHIBITION was -76.9%.

As for `Cc1cccc(CN2CC[C@H]3[C@H]2CCN3C(=O)c2cnn(C)c2)n1`, the INHIBITION is on record as -5.92%.

Take `c1ccc(CN2CCCC3(CCN(CC4CCCO4)CC3)C2)nc1` (stereo not drawn): the INHIBITION was found to be 15.1%.

As for `CCn1ccnc1CN1CCNCC1C` (stereo not drawn), the INHIBITION was -43.7%.

On to `CN(Cc1n[nH]c2c1CCCC2)c1nc(C2CC2)nc2c1CCNCC2`, for which the INHIBITION is given as 89.5%.

Turning to `CN1CCn2c(-c3cccc(F)c3)cnc2C12CCN(CC1CC1)CC2`, the INHIBITION is listed as 76.5%.

Regarding `Cc1nc(CN2CCO[C@H]3CN(C(=O)c4ccncc4)C[C@H]32)cs1`, the INHIBITION was -109%.

As for `CC(Cn1cccn1)NCc1csc2c1CCCC2` (stereo not drawn), the INHIBITION is listed as 39.2%.

Regarding `Cc1ccc(N2CC[C@@H]3CN(Cc4cccc(C)n4)C[C@@H]3C2)nn1`, the INHIBITION was found to be -27.5%.

`CC(Cn1ccnc1)NCc1n[nH]c2c1CCC2` (stereo not drawn): the INHIBITION came to -33%.

Turning to `O=S(=O)(C1CC1)N1CCC2(CCCN(Cc3ccccn3)C2)CC1`, the INHIBITION is on record as -22.4%.

As for `CCn1ccnc1CN1CCN(C(C)C)CC1C` (stereo not drawn), the INHIBITION is -35.9%.

As to `CCCN1CCCC(O)(c2nc(C)c(COc3ccccc3)s2)CC1` (stereo not drawn), the INHIBITION is reported as 83.2%.

For `c1ccc(OCC2C[C@@H]3[C@@H](C2)OCCN3Cc2ccoc2)nc1` (stereo partly drawn), the INHIBITION stood at 12%.

In the case of `CC(C)N1CC[C@@H]2OC[C@H](C(=O)Nc3cccnc3)C[C@@H]2C1`, the INHIBITION is listed as -33.5%.

In the case of `CCN1CCN(c2ccc(F)cc2C(C)NCc2ccncc2)CC1` (stereo not drawn), the INHIBITION is 72.4%.

As for `CCC(CN1CCN(C)CC1)NC(=O)C1(c2cccc(F)c2)CC1` (stereo not drawn), the INHIBITION came to 77.1%.

Turning to `Cc1n[nH]c2c1C(c1ccc(O)cc1)SCC(=O)N2` (stereo not drawn), the INHIBITION came out at -12.2%.

Consider `CC(C)N1CCO[C@H]2CN(C(=O)Cc3cccs3)C[C@H]21`, for which the INHIBITION is -102%.

For the molecule `O[C@@H]1CC(CNCc2ccc(Cl)cc2)(COc2cccnc2)C[C@@H]1O` (stereo partly drawn), the INHIBITION was 70.3%.

For the molecule `CCS(=O)(=O)N1CCc2c(COC)cncc2C1`, the INHIBITION is recorded as -61.4%.

Regarding `CN(C)C(=O)CN1CCCC12CCCN(c1ncc(F)cn1)C2` (stereo not drawn), the INHIBITION is -30.5%.

For `Clc1cccc(C2CCN(c3ncnc4c3CCNC4)C2)c1` (stereo not drawn), the INHIBITION was 79.6%.

Take `CNCCc1nc2cc(F)ccc2[nH]1`: the INHIBITION is recorded as -61.7%.

With `CC(C)CN1C(=O)C2(CCCC2)NC1c1cccnc1` (stereo not drawn), the INHIBITION was determined as -8.76%.

Regarding `Cc1noc(C)c1CN1C(=O)[C@@H]2CC[C@H]1CN(Cc1ncc[nH]1)C2`, the INHIBITION was -55.8%.

Regarding `CCOc1ccc2ccccc2c1CNCC1CCS(=O)(=O)C1` (stereo not drawn), the INHIBITION turned out to be 74.9%.

On to `CN1CCN(C[C@H]2OC[C@@H]3CCN(Cc4ccsc4)C[C@@H]32)CC1`, for which the INHIBITION is recorded as 77.7%.

As for `CN(Cc1ncc(C(C)(C)C)o1)CC1CCCN1c1cccnn1` (stereo not drawn), the INHIBITION is 80.7%.

For the molecule `CCC(O)CN1CCN(C(=O)Cc2cc(C)ccc2OC)CC1` (stereo not drawn), the INHIBITION is recorded as -68.2%.

Consider `CC(C)N1CCCC(C(=O)N2CCN(c3nsc4ccccc34)CC2)C1` (stereo not drawn), for which the INHIBITION is listed as 70.4%.

Consider `CN1CCN2C(=O)N(C3CCOCC3)C[C@H]2C1`, for which the INHIBITION is given as -99.7%.

On to `CCN(C)CC1CCN(S(=O)(=O)c2cc(C)c(F)cc2Cl)C1` (stereo not drawn), for which the INHIBITION is on record as 79.3%.

`CC(c1ccccc1F)N1CCN(C(=O)Cc2ccncc2)CC1` (stereo not drawn): the INHIBITION is -41.8%.

Consider `Cc1ccc2c(n1)N(C)CCN(CCN1CCCC1)C2`, for which the INHIBITION was -5.37%.

Consider `CCN1CCC2(CC1)C(=O)Nc1ccc(C(=O)NC)cc12`, for which the INHIBITION is on record as -38.9%.

For `c1ccc(-c2cc(CN3C[C@H]4CC[C@@H](C3)N(CC3CCC3)C4)on2)cc1`, the INHIBITION worked out at 88.4%.

Turning to `CC(C)N1CCO[C@H]2CN(Cc3cc[nH]n3)C[C@H]21`, the INHIBITION is listed as -62.4%.

Regarding `Cc1ccc2c(c1)C1(CCNCC1)CC2NC(C)C` (stereo not drawn), the INHIBITION was -31.2%.

For `COc1ccc2c(c1)c(C(=O)Nc1nnn[nH]1)cn2C(C)C`, the INHIBITION is recorded as -11.6%.

`CC(C)NC(=O)[C@H]1C[C@@H]2[C@@H](C1)OCCN2Cc1ccccn1`: the INHIBITION is -84.2%.

Regarding `COc1cccc(OC)c1CN1CC(=O)N(c2ccc(C)cc2)CC1C` (stereo not drawn), the INHIBITION is reported as 75.2%.
